Experimental data: PubChem BioAssay (NCI)
The panel holds about 79,000 compounds, 15% with a hit somewhere; the sample as a whole holds those more often. Active and inactive are the calls of the source. Rule as the data show it: active = growth inhibition above about 70%; inactive = the rest.

Assays:
[1] = NCI Yeast Anticancer Drug Screen. Data for the rad50 strain (AID 155);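 also: 0% = growth of vehicle-only cultures of the same strain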; settings: S. cerevisiae rad50 strain growth inhibition; at 50.0 µM; active compounds read high
Outline: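 Yeast carrying a defined DNA repair defect were exposed to test compounds, and growth was compared with vehicle-treated controls to give percent inhibition.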

[2] = NCI Yeast Anticancer Drug Screen. Data for the mec2-1 strain (AID 157); settings: S. cerevisiae mec2-1 strain, at 50.0 µM, active compounds read high
Outline: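 Readout is yeast growth inhibition, normalised to vehicle-treated controls, in the mec2-1 strain exposed to compound.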

[3] = NCI Yeast Anticancer Drug Screen. Data for the sgs1 mgt1 strain (AID 161);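 also: 0% = growth of cultures given vehicle only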; settings: S. cerevisiae sgs1 mgt1 strain, at 50.0 µM, active compounds read high
Outline: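 Compounds are added to genetically altered yeast, and growth is compared with cultures given vehicle alone to give percent inhibition.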

[4] = NCI Yeast Anticancer Drug Screen. Data for the cln2 rad14 strain (AID 165);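 also: 0% = growth equal to vehicle treated cultures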; settings: S. cerevisiae cln2 rad14 strain, at 50.0 µM, active compounds read high
Outline: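 Relative to vehicle controls, growth inhibition of compound-treated cln2 rad14 yeast was recorded.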

[5] = NCI Yeast Anticancer Drug Screen. Data for the bub3 strain (AID 167); settings: S. cerevisiae bub3 mutant strain, at 50.0 µM, active compounds read high
Outline: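 Compounds were applied to a genetically altered yeast strain carrying a cell-cycle control defect. Growth inhibition was scored against vehicle-treated controls.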

[6] = NCI Yeast Anticancer Drug Screen. Data for the mlh1 rad18 strain (AID 175); settings: S. cerevisiae mlh1 rad18 strain growth inhibition; at 50.0 µM; active compounds read high
Outline: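 Test agents were incubated with a yeast strain of defined genotype (DNA damage repair defect). Inhibition of growth was derived by comparison with vehicle-exposed cultures.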

Measured: growth inhibition

CC1(C(=O)O)C2CCC(C2)C1C(=O)O (stereo not given)
inactive: [1] 11.8% | [2] 5.8% | [3] -2.7% | [4] -46.1% | [5] 3.7%

Cc1ccc(S(=O)(=O)N/N=C/c2ccccc2)cc1
inactive: [1] 5.7% | [2] -0.5% | [3] 3.2% | [4] -27.6% | [5] 8.7%

Cc1ccc(S(=O)(=O)Oc2ccc(N(CC(=O)O)S(=O)(=O)c3ccc(C)cc3)cc2)cc1
inactive: [1] 45.3% | [2] 9.8% | [3] 29.4% | [4] 11.8% | [5] -1.35%

COc1cc2c(cc1OC)C[N+]1(C)CCc3cc(OC)c(OC)cc3C1C2 (stereo not given)
inactive: [1] -16% | [2] -30.9% | [3] -9.9% | [4] 9.1% | [5] -8%

CCc1ccc(N=Nc2c(F)c(F)c(NC(C)=O)c(F)c2F)cc1
inactive: [1] -3.95% | [2] 11.3% | [3] -10.5% | [4] 6.9% | [5] 7.9%

CCC1(C)CCC(C)(CC)c2cc(C)ccc21 (stereo not given)
inactive: [1] 9.9% | [2] 9.15% | [3] -6.95% | [4] -16.8% | [5] 8.4% | [6] 25.9%

CCCCCCCCCCCCOC(=O)CSC#N
inactive: [1] -5.65% | [2] -38% | [3] -31.9% | [4] -67.5% | [5] -39.6%

O=N/C(=C(\c1ccccc1)N1CCOCC1)c1ccccc1
inactive: [1] -10.2% | [2] 11.8% | [3] 9.6% | [4] -2.45% | [5] -20.6%

O=c1oc2nc(-c3ccccc3)[nH]c(=O)c2c2c1CCCC2
inactive: [1] -8.5% | [2] -7.15% | [3] -19.2% | [4] 9.3% | [5] -17.9%

COc1cc(NC(C)=O)c2[nH]c3c(C)cc(NC(C)=O)c(C)c3c2c1
inactive: [1] -25.6% | [2] -55.1% | [3] -67.2% | [4] -34.5% | [5] -27.6% | [6] -56.7%

OC12CC/C(=N/OCc3ccccc3)CC1c1ccccc12 (stereo not given)
inactive: [1] 11.2% | [2] -22.9% | [3] -29.8% | [4] -16% | [5] -36.1%

CCCCCCCCCCCCCCCCOc1ccc(N)cc1
inactive: [1] 11.7% | [2] 6.05% | [3] -16.3% | [4] -41.2% | [5] 19%

O=C(NC1CCCCC1)OCc1c(COC(=O)NC2CCCCC2)c2cccn2c2c1cnn2-c1ccccc1
inactive: [1] 3.7% | [2] 3.4% | [3] -27.6% | [4] 3.1% | [5] -2.95%

COc1ccc(/C=N/N2CN(C(CC(N)=O)C(=O)O)P(Nc3ncccn3)N=C2N)cc1OC (stereo not given)
inactive: [1] 7.55% | [2] -3.9% | [3] 0.4% | [4] -20.9% | [5] 6.65%

Cc1cc(Oc2cnc(=O)[nH]c2)cs1
inactive: [1] 27.1% | [2] 22.4% | [3] 19.9% | [4] 1.7% | [5] 12%

N#CCCC(=O)c1ccc[nH]1
inactive: [1] 6.6% | [2] 10.8% | [3] 2.2% | [4] 5.8% | [5] 1.3%

Nc1ccc(Cl)c(Cl)c1Cl
inactive: [1] 40.5% | [2] -6.2% | [3] 52% | [4] 31% | [5] 43.3%

O=C1CSC(c2ccc([N+](=O)[O-])cc2)N1c1nncs1 (stereo not given)
inactive: [1] -10.9% | [2] -6.8% | [3] 7.25% | [4] -2.65% | [5] -8.7%

CC(C)(O)c1ccccc1[S+]1OC(C)(C)c2ccccc21 (stereo not given)
active: [5] 98.3%
inactive: [1] 27.9% | [2] 17.6% | [3] 30.3% | [4] 56.8%

O=C1NC(=O)C(=Cc2cc3c(cc2Br)OCO3)C(=O)N1
inactive: [1] 32% | [2] 30.9% | [3] 40.7% | [4] 7% | [5] 41.9%

Cc1cc(C)c(C2CNCc3cc4c(cc32)CNCC4c2c(C)cc(C)cc2C)c(C)c1 (stereo not given)
inactive: [1] -16.3% | [2] -32.8% | [3] -46% | [4] -44.9% | [5] -62.8%

CCc1cc(CN2CCN(CCO)CC2)c(O)c(CN2CCN(CCO)CC2)c1
inactive: [1] 1.5% | [2] 6% | [3] -13.2% | [4] 3% | [5] -0.9%

COC(=O)C1(CCCCCBr)CCCCCCCCCCC1=O (stereo not given)
inactive: [1] -8.6% | [2] -15.4% | [3] 24.1% | [4] 12.7% | [5] -25%

COc1ccc(-c2c([O-])oc(-c3ccccc3)[n+]2C)cc1
inactive: [1] 17.8% | [2] -18.4% | [3] -6.2% | [4] 7.3% | [5] 3.1%

COc1cc(-c2cc(=O)c3c(OC)c(OC)c(OC)cc3o2)c(OC)c(OC)c1OC
inactive: [1] 38% | [2] 10.6% | [3] 3.05% | [4] -12.9% | [5] -6.15%

CN(Cc1ccc(Cl)cc1)C(=O)NCCCCCCNC(=O)N(C)Cc1ccc(Cl)cc1
active: [1] 96.8% | [2] 96.6% | [3] 95.7% | [4] 96.2% | [5] 95.7%

COC(=O)N/N=C/c1ccc(NC(C)=O)cc1
inactive: [1] 7.8% | [2] 0% | [3] -13.8% | [4] -75.6% | [5] -4.95%

O=C(O)C1=CC(c2ccccc2O)=NCCN1
inactive: [1] -20.8% | [2] -0.75% | [3] 0.7% | [4] -34.6% | [5] -4.1%

C[n+]1c(/C=C/c2ccc3c(c2)OCO3)ccc2ccccc21
inactive: [1] 1.55% | [2] -0.2% | [3] 22% | [4] 6% | [5] 14.1%

O=C(NCP(=O)(c1ccccc1)c1ccccc1)OCc1ccccc1
inactive: [1] -50.2% | [2] -3.7% | [3] -25.9% | [4] 10.4% | [5] -12.5%

CCCCC(CCCC)NCC(C)OC(=O)c1ccc(N)cc1 (stereo not given)
inactive: [1] 20.6% | [2] -2.35% | [3] 0.5% | [4] -26.8% | [5] -6%

CCCCC(C)C(=O)CC(SCC)c1ccc(Cl)c(Cl)c1 (stereo not given)
inactive: [1] 19.6% | [2] -26.9% | [3] 17.3% | [4] -12.4% | [5] 8.2%

NC(=O)c1ncn(C2CCC(CP(=O)(O)O)C2)c1N (stereo not given)
inactive: [1] -7.45% | [2] -14.1% | [3] -9.55% | [4] -28.4% | [5] -7%

Nc1ccc(Br)cc1C(=O)O
inactive: [1] 4.2% | [2] -1.15% | [3] -17.4% | [4] -3.2% | [5] 23.6%

Cc1ccc(Cc2nn(C)c(=O)n2N)cc1
inactive: [1] -7.1% | [2] -2.5% | [3] 18.6% | [4] -3% | [5] -13.1% | [6] -18.9%

COc1ccccc1N1C(=O)C2c3[nH]c4ccccc4c3C3CCC(C(C)(C)C)CC3C2C1=O (stereo not given)
inactive: [1] 17.8% | [2] -11.3% | [3] -4.2% | [4] -12.2% | [5] -16.2%

CCOC(=O)/C=C(\CC(=O)OCC)Nc1ccc(OC)cc1
inactive: [1] 6.8% | [2] -21.1% | [3] 4.1% | [4] -13.2% | [5] -2.3%

CC(=O)CC(SCCSCCSC(CC(C)=O)c1ccccc1)c1ccccc1 (stereo not given)
inactive: [1] 6.9% | [2] -3.65% | [3] 5.05% | [4] 17.1% | [5] 3.95%

O=C(c1ccc(F)cc1)c1c[nH]c(=O)[nH]c1=O
inactive: [1] -0.45% | [2] -18.1% | [3] -7.85% | [4] -6.85% | [5] 2.6%

O=C(O)c1ccccc1/C=N\NC1=NCCCCN1
inactive: [1] -34.2% | [2] -10.3% | [3] -31.4% | [4] 20.2% | [5] -27.6% | [6] -18.4%

Cn1c(=O)c2[nH]c(=S)n(CC3CCCCC3)c2n(C)c1=O
inactive: [1] -1.95% | [2] -3.55% | [3] -8.4% | [4] -29% | [5] 0.1% | [6] 17.4%

S=C(N/N=C/c1cccc2ccccc12)Nc1c(Cl)cccc1Cl
active: [2] 83.6% | [3] 94.2%
inactive: [1] 67.4% | [4] 55.6% | [5] 44.6% | [6] 66.2%

C=C1C(=O)O[C@@H]2C(=O)[C@@H](C)[C@@H]3C=CC(=O)[C@@]3(C)[C@@H](OC(=O)/C(C)=C\C)[C@H]12
inactive: [1] -2.4% | [2] -14.3% | [3] 8.8% | [4] 10.7% | [5] 7.4% | [6] 27.1%

C/C=C(\C)C(=O)N/N=C\C=C\c1ccccc1
inactive: [1] -12.2% | [2] -10.8% | [3] 0.95% | [4] -44.8% | [5] -16.1% | [6] -7.05%

CC(=O)OCC1OC(Sc2nc3ncnc(N)c3[nH]2)C(OC(C)=O)C(OC(C)=O)C1OC(C)=O (stereo not given)
inactive: [1] -0.55% | [2] -1.3% | [3] -18.9% | [4] -3.5% | [5] 4.5% | [6] -3.4%

C=CCNC(=S)N1c2ccccc2NC(=O)CC1C (stereo not given)
inactive: [1] -45.8% | [2] -9.2% | [3] -20.4% | [4] 13.4% | [5] 13.1% | [6] -15.4%
